# The whole screen tested about 360,000 compounds, of which about 680 (0.19%) were called active. The entries come from a sample that favours actives as a whole. A number with no mark means an inactive call. No stated cut-off is given here; in the data, active means inhibition above about 25%; inactive means the rest.
# Target: Arf-GAP with SH3 domain, ANK repeat and PH domain-containing protein 1 (Homo sapiens) (UniProt Q9ULH1)
# Experiment: inhibitors of human ASAP1 ArfGAP activity, primary screen, biochemical, fluorescence polarization (AID 624377);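 further: 0% = vehicle with enzyme and substrate and 100% = no enzyme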
# Conditions: ASAP1-stimulated ARF1 GTP hydrolysis, GDP FP detection; at 16.5 µM; active compounds read high
# Arf-GAP with SH3 domain, ANK repeat and PH domain-containing protein 1 (Homo sapiens), sequence (Q9ULH1 325-724 limits assumed): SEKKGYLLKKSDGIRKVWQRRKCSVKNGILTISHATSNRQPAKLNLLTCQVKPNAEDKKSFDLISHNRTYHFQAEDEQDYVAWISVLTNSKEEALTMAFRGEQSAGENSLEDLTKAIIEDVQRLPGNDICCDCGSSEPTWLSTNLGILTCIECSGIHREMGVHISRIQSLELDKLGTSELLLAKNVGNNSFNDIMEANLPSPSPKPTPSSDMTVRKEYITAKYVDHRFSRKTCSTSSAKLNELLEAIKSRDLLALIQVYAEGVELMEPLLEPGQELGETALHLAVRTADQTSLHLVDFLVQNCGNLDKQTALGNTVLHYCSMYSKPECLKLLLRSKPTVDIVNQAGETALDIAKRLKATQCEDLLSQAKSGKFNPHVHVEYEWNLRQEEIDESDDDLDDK
row,SMILES,inhibition
1,Cc1ccc(N)cc1CN1CCN(c2ncc(Cc3ccccc3)cn2)CC1,12%
2,COC(=O)[C@]12C[C@H](CC(=O)NCc3ccc(C)o3)C(=O)N(CCC3=CCCCC3)C1=C[C@H](C(C)(C)C)O[C@@H]2C,-6.9%
3,COc1cc(Nc2nc3ccc(Cl)cc3n3cnnc23)cc(OC)c1OC,-7.78%
4,C=CC1=CCN(S(=O)(=O)C(C)(C)C)[C@@H]1CCO,-14.4%
5,C[C@H]1[C@H](c2ccccc2)Oc2cc(Br)ccc2S(=O)(=O)N1Cc1cccc(F)c1,-15.2%
6,COc1ccc(S(=O)(=O)Nc2ccc3c(c2)C(=O)N([C@H](C)CO)C[C@H](C)[C@@H](CN(C)C)OCCCC[C@H](C)O3)cc1,-2.07%
7,COC(=O)[C@]1(Cc2ccccc2)NC=C(C(=O)c2ccccc2)[C@@H]1c1cccc(OC)c1,-16.7%
8,COC(=O)C1=C(C)N(Cc2cccc(C(F)(F)F)c2)C(=NCc2ccccc2)NC1c1ccc(Cl)cc1 (stereo unspecified),8.8%
9,C[C@H](O)[C@@H]1C(=O)N2CCc3c([nH]c4c(-c5ccc6c(c5)OCO6)cccc34)[C@@H]2C[C@@H]1N(C)C(=O)c1ccco1,-3.66%
10,Cc1cc(Br)cn2c(Cc3ccccc3C(F)(F)F)c(-c3ccc(C#N)cc3)nc12,-9.38%
11,COc1cccc(CNC(=O)[C@H]2CCCN2C(=O)[C@H]2CCCN2C(=O)c2ccc(F)cc2)c1,-1.31%
12,CC(=O)c1ccc(S(=O)(=O)NCC2CCN(C(=O)C(=O)c3cccs3)CC2)cc1,-0.29%
13,OCCNc1nc2ccccc2n1-c1ncnc2sc3c(c12)CCC3,1.46%
14,N#Cc1ccc(OCCCN2CCC(C(O)(c3ccccc3)c3ccccc3)CC2)c(F)c1,12.3%
15,C#CCNc1ccc(C(=O)OCC)cc1,-6.34%
16,CC(C)(C)n1nc(C2CC2)c(Br)c1NC(=O)c1ccccc1F,-0.45%
17,COC(=O)c1c(-c2ccc(OC)cc2)c2c(c3c4ccccc4n(S(=O)(=O)c4ccc(C)cc4)c13)C(=O)N(C)C2,5.81%
18,COc1ccc(SSc2ccc(OC)cc2C(=O)O)c(C(=O)O)c1,-8.33%
19,CCCCCCCCN1C(=O)[C@@H](CC(=O)NCCCC)C[C@@]2(C(=O)OC)C1=C[C@H](C(C)(C)C)O[C@@H]2C,-1.77%
20,CCCCCCCCN1C(=O)[C@@H](CC(=O)N2CCN(C(=O)OCC)CC2)C[C@@]2(C(=O)OC)C1=C[C@H](C1CCCC1)O[C@@H]2C,-6.71%
21,Clc1cccc2c1C1CC2CCN1Cc1ccccc1 (stereo unspecified),-8.11%
22,OC(c1ccccc1)(c1ccccc1)C1CCN(CCCOc2ccc(-c3ccsc3)cc2)CC1,13.7%
23,O=C(O)c1cccnc1Sc1ncnc2sc3c(c12)CCC3,8.49%
24,Cc1ccc2nc(SCC(=O)Nc3cccc4ccccc34)nc(=O)n2c1,16.5%
25,CN1CCCc2nc(-c3ccccc3)ccc21,1.42%
26,O=S1(=O)c2ccc(Br)cc2-n2nncc2CN1Cc1cccc(Cl)c1,-4.19%

row,SMILES,inhibition
1,CCOC(=O)CNC(=O)N(C)[C@H]1C[C@H]2c3[nH]c4c(-c5ccc6c(c5)OCO6)cccc4c3CCN2C(=O)[C@H]1[C@H](C)O,-4.88%
2,CC(=O)c1cccc(-c2cnc3c(NC=O)cc(-c4ccc(N5CCN(C)CC5)cc4)cn23)c1,39.8% (active)
3,CCOC(=O)N1CCN(C(=O)C[C@H]2C[C@@]3(C(=O)OC)C(=C[C@H](C4CCCC4)O[C@@H]3C)N(Cc3ccccc3)C2=O)CC1,-6.46%
4,Nc1nc2c(ncn2[C@@H]2O[C@H](C(=O)N[C@@H](Cc3ccccc3)C(=O)NCc3ccccc3)[C@@H](O)[C@H]2O)c(=O)[nH]1,1.52%
5,CCOc1cc(/C=N/NC(=O)c2ccncc2)cc(Br)c1O,-12.7%
6,COCc1cc(N2CCN(C(=O)OC(C)(C)C)C[C@@H]2C)ccc1N1CCN(Cc2ccccc2)[C@H](C)C1,-0.13%
7,COc1cccc(NC(=O)N(C)C[C@@H]2OCc3cn(nn3)CCCC(=O)N([C@@H](C)CO)C[C@H]2C)c1,-14.2%
8,C[C@H]1CN([C@@H](C)CO)C(=O)CCCn2nncc2CO[C@@H]1CN(C)C(=O)Nc1ccc(N2CCN(C)CC2)cc1,6.23%
9,CC(C)(C)C(c1nc2ccccc2[nH]1)n1c(Cc2csc3ccccc23)nc2ccccc21 (stereo unspecified),0.61%
10,O=C1C(Cl)=C(Oc2ccccc2)C(=O)c2ccccc21,-0.42%
11,O=C(Nc1c(Cl)c(C2CC2)nn1-c1ccccc1)C(Cl)(Cl)Cl,6.91%
12,Cc1ccc2nc(-c3ccc(CN4CCC(n5cc(-c6ccccc6)[nH]c5=O)CC4)cc3)c(-c3ccccc3)nc2c1,9.24%
13,C[C@@H](CN1C2=NC[C@@H](Cc3ccccc3)N2C[C@H]1Cc1ccc(O)cc1)NC(=O)CCC1CCCCC1,-1.15%
14,COC(=O)C1=C(C(=O)OC)C2C=C(C(C)C)C1C(=O)C2(C)O (stereo unspecified),-14.9%
15,O=C(NCc1ccccc1)[C@@H]1CCCN1C(=O)[C@@H](NS(=O)(=O)c1ccc(F)cc1F)C1CCCCC1,-1.92%
16,COc1ccc(C2=CN(Cc3ccccc3)C(c3ccc(OC)cc3)CC2=O)cc1 (stereo unspecified),12.3%
17,CCc1c(-c2ccccc2OC)ncn1CCc1ccccc1OC,8.29%
18,O=S1(=O)c2c(cccc2N2CCCCC2)O[C@H](COCc2ccccc2)CN1C1CC1,-0.37%
19,Cc1[nH]nc2c1C(c1ccc(Br)cc1)NC2=O (stereo unspecified),13.4%
20,COc1ccc(-c2cc(NC=O)c3ncc(-c4cccc(C(=O)N(C)C)c4)n3c2)c(OC)c1,-1.85%
21,CC1(C)OC(=O)C2=C(CC(CCc3ccccc3)OC2c2ccc(Cl)cc2)O1 (stereo unspecified),0.87%
22,CC(C)CNc1cccc2c1S(=O)(=O)N[C@H](CC(C)C)CO2,14.4%
23,CCOC(=O)C1=C(C(=O)OCC)C2N(Cc3ccc(C#N)cc3)c3ccccc3[C@@]23C[C@@H](C(=O)OC)N(S(=O)(=O)c2ccc(F)cc2)C3=N1 (stereo partly specified),12.3%
24,Nc1[nH]c(C(=O)c2ccc(Br)cc2)c(-c2ccc3c(c2)OCO3)c1C(=O)NCCc1c[nH]c2ccccc12,9.33%
25,Nc1ccn([C@@H]2O[C@H](C(=O)N[C@H]3CCCCNC3=O)[C@@H](O)[C@H]2O)c(=O)n1,-4.12%
26,Cc1cc2c(nc1C)CCCN2C,-12%

row,SMILES,inhibition
1,CC(=O)c1cccc(-c2cnc3c(NC=O)cc(-c4ccccc4Oc4ccccc4)cn23)c1,-4.36%
2,Cc1noc(C)c1NC(=O)Nc1ccc2c(c1)C(=O)N([C@H](C)CO)C[C@H](C)[C@H](CN(C)Cc1ccncc1)OCCCC[C@@H](C)O2,3.29%
3,COc1ccc(/C=N/Nc2ncnc3sc4c(c23)CCCC4)cc1O,27.3% (active)
4,COC(=O)Cc1nnn2c1[C@H](C)[C@H](c1ccccc1Br)OCC2,-9.73%
5,CC(=NNC(=O)c1ccncc1)c1ccc(Cl)c(Cl)c1,-23.7%
6,Cc1cc2nc3c(=O)[nH]c(=O)nc-3n(C[C@H](O)[C@H](O)[C@H](O)CO)c2cc1C,0.24%
7,O=C(N[C@H](Cc1ccccc1)C(=O)N1CCCN(Cc2cccs2)CC1)[C@H]1O[C@@H](n2ccc(=O)[nH]c2=O)[C@H](O)[C@@H]1O,-8.2%
8,COC(=O)[C@]12C[C@H](CC(=O)NCc3ccc(OC)c(OC)c3)C(=O)N(Cc3ccccc3)C1=C[C@H](C(C)C)O[C@@H]2C1CC1,-17.1%
9,Cc1[nH]c2ccccc2c1CC(=O)Nc1ccc(Nc2cccnc2)c(-c2cccc(Cl)c2)c1,23.9%
10,COC(=O)[C@]12C[C@H](CC(=O)NCc3ccccc3)C(=O)N(CCC3=CCCCC3)C1=C[C@H](C(C)(C)C)O[C@@H]2C,-6.37%
11,C=CCN=C1NC(c2ccccc2)C(C(=O)OC)=C(C)N1Cc1ccc(C(F)(F)F)cc1 (stereo unspecified),9.79%
12,CC(C)[C@@H](C)/C=C/[C@@H](C)[C@H]1CC[C@@H]2[C@]1(C)CCC1[C@]23C=C[C@]2(C[C@@H](O)CC[C@]12C)N(c1ccc([N+](=O)[O-])cn1)O3 (stereo partly specified),7.77%
13,CCn1c2ccccc2c2cc(NC(=O)COC(=O)c3cc(S(=O)(=O)N4CCCCC4)ccc3Cl)ccc21,0.3%
14,O=C(C(=O)N1CCC(CNS(=O)(=O)Cc2ccccc2)CC1)c1cc2ccccc2o1,-10.9%
15,CCN1CCCC1CNC(=O)c1ccc2c(c1)NC(=O)/C(=C\c1ccccc1F)S2 (stereo unspecified),-12.3%
16,CCCCNc1cccc2c1S(=O)(=O)N[C@@H](C)CO2,5.97%
17,COC(=O)C(C(=O)OC)c1ccccc1NS(=O)(=O)c1cccc2ccccc12,-1.63%
18,CSc1ccc(Oc2cccc3c2S(=O)(=O)N([C@H](C)c2ccccc2)C[C@@H](COCc2ccccc2)O3)cc1C,0.74%
19,OCCNc1nc(Nc2ccc(Cl)c(Cl)c2)nc2ccccc12,26% (active)
20,O=C(N[C@H](C(=O)N1CCC[C@H]1C(=O)NCCc1ccccc1Cl)c1ccccc1)c1ccccc1,8.89%
21,CC(C)CNc1cccc2c1S(=O)(=O)N[C@H](C)CO2,-1.48%
22,Cc1ccc2nc(CN(C)C(=O)[C@@H](Cc3ccccc3)NC(=O)[C@H]3O[C@@H](n4ccc(=O)[nH]c4=O)[C@H](O)[C@@H]3O)[nH]c2c1,-16.7%
23,C=CCC[C@@H](CCCCC)OC(=O)/C=C/[C@@H](O)[C@H](O)C[C@H](O)CC=C,26.7% (active)
24,Cc1ccc(C(=O)Nc2c(-c3ccccc3)[nH][nH]c2=O)cc1,-5.65%

# Reference: PubChem BioAssay AID624377 (The Scripps Research Institute Molecular Screening Center, 2012)
